# Laboratory results published in PubChem BioAssay.
# Measured potencies and affinities stand elsewhere. Calls of active or inactive are those of the source. The rule behind the calls is not given here.
# Assay: HepG2 cell cytotoxicity, dose response, cytotoxicity control, plate reader, cherry-pick, antagonist series (AID 743416)
# Conditions: series mostly up to 26 µM
row,Structure (SMILES),outcome
1,C[C@H]1CCCCO[C@@H](CN(C)C(=O)Nc2ccc(F)cc2)[C@@H](C)CN([C@@H](C)CO)C(=O)c2cc(NC(=O)C3CCCCC3)ccc2O1,inactive
2,C[C@@H]1CN([C@@H](C)CO)C(=O)c2cccc(NC(=O)Nc3ccc(C(F)(F)F)cc3)c2O[C@@H]1CN(C)C(=O)Nc1cccc2ccccc12,inactive
3,Cc1ccc(C#N)c(SCc2nnc(-c3ccc(Cl)cc3)o2)n1,inactive
4,Cc1cccc(-c2ccc([C@H]3[C@@H](CO)N4CCCCN(C(=O)c5cccnc5)C[C@@H]34)cc2)c1,inactive
5,COc1cccc(NC(=O)Nc2cccc(C(=O)O)c2)c1,inactive
6,Cc1ccccc1C(=O)Nc1ccc2c(c1)OCCO2,inactive
7,O=C(Nc1ccc(Cl)cc1)Nc1ccccc1C(=O)O,inactive
8,Cc1ccc(S(=O)(=O)N2CCCCC2)cc1NC(=O)c1ccc2c(=O)n3c(nc2c1)CCCCC3,inactive
9,CCOc1ccc(-c2ccc(SCC)nn2)cc1,inactive
10,Cc1ccc2nc(-c3ccc(NC(=O)C4CCCO4)cc3)[nH]c2c1 (centres undefined),inactive
11,COc1ccc(S(=O)(=O)Nc2ccc3c(c2)C(=O)N([C@@H](C)CO)C[C@@H](C)[C@H](CN(C)C(=O)Nc2cccc4ccccc24)OCCCC[C@H](C)O3)cc1,inactive
12,C[C@H](CO)N1C[C@H](C)[C@H](CN(C)S(=O)(=O)c2ccc(C(F)(F)F)cc2)OCc2ccccc2-c2c(n(C)c3ccccc23)C1=O,inactive
13,Cc1ccc(Nc2nc3ccccc3s2)c(C)c1,inactive
14,CCCNC(=O)COC(=O)c1ccccc1C(=O)c1ccc(Cl)c([N+](=O)[O-])c1,inactive
15,CN(C)S(=O)(=O)c1cccc(NC(=O)COc2ccccc2C(=O)Nc2ccccc2)c1,inactive
16,COc1ccc(-c2cn3cc(C)ccc3n2)cc1F,inactive
17,CC(=O)c1ccc(NC(=O)c2noc3c2CCC3)cc1,inactive
18,N#C[C@@H]1[C@H](c2ccc(C#CC3CCCCC3)cc2)[C@@H](CO)N1C(=O)c1cccc(F)c1,inactive
19,C[C@H](CO)N1C[C@H](C)[C@H](CN(C)C(=O)Nc2ccccc2)OCCCC[C@H](C)Oc2ccc(NC(=O)Nc3ccc4c(c3)OCO4)cc2C1=O,inactive
20,N#C[C@@H]1[C@H](c2ccc(C#Cc3ccccc3F)cc2)[C@@H](CO)N1C(=O)C1CC1,inactive

row,Structure (SMILES),outcome
1,Cc1cccc(-c2ccc([C@H]3[C@@H](CO)N4CCCCN(C(=O)c5ccc6c(c5)OCO6)C[C@@H]34)cc2)c1,inactive
2,COc1ccc(S(=O)(=O)N(C)C[C@@H]2OCCCC[C@H](C)Oc3ccc(NS(=O)(=O)c4ccc(Cl)cc4)cc3C(=O)N([C@@H](C)CO)C[C@@H]2C)cc1,inactive
3,N#Cc1cccc(-c2ccc(C3[C@@H]4CN(C(=O)c5ccccn5)C[C@H]3N4)cc2)c1 (some centres undefined),inactive
4,COc1ccc(Nc2ncc(F)c(N3CCOCC3)n2)cc1,inactive
5,O=C(Nc1ccc(Cl)cc1Cl)c1ccc2c(c1)OCCO2,inactive
6,CN1c2ccc(-c3ccc(F)cc3)cc2[C@H]2[C@H](CCN2C(=O)Nc2ccc(F)cc2)[C@H]1CO,inactive
7,CO[C@@H]1CN(C)C(=O)c2cc(NC(C)=O)ccc2OC[C@@H](C)N(Cc2ccc(F)cc2)C[C@@H]1C,inactive
8,CC1CCN(c2ccc(-c3cccs3)nn2)CC1,inactive
9,CCc1ccc2oc(-c3ccc(N)cc3)nc2c1,inactive
10,Cc1ccc(C(=O)Nc2ccc3c(c2)OCCO3)cc1,inactive
11,O=c1[nH]c(CSc2ccccn2)nc2c1oc1ccccc12,inactive
12,O=C(COc1ccc2c(c1)CCC2)Nc1ccccn1,inactive
13,COC(=O)c1ccc2nc(-c3ccc4c(c3)OCO4)cn2c1,inactive
14,CCOc1ccc(C(=O)Nc2nnc(SCC(=O)NCC3CCCO3)s2)cc1 (centres undefined),inactive
15,COCC(=O)N1CCCCN2[C@H](CO)[C@H](c3ccc(-c4cccc(C)c4)cc3)[C@@H]2C1,inactive
16,C[C@H](CO)N1C[C@H](C)[C@H](CN(C)C(=O)Nc2cccc3ccccc23)OCCCC[C@H](C)Oc2ccc(NC(=O)c3ccccc3)cc2C1=O,inactive
17,O=C(NCCc1ccc(Cl)cc1)c1ccc2c(c1)OCCO2,inactive
18,O=C(Nc1ccc(NC(=O)c2ccco2)nc1)c1ccco1,inactive
19,O=C(Nc1ccc(-c2nc3cccnc3s2)cc1)C1CCCO1 (centres undefined),inactive
